Our source for the cell number and H1.0 immunofluorescence intensity values is the supplement of paper PMC7156485.

Where “and” joins values, the source holds several entries; their conditions need not be identical. Equal entries are not always repeated. ± gives the standard deviation of the averaged measurements.
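For H1.0 immunofluorescence intensity relative to DMSO in this document: TDF is a line of transformed human dermal fibroblasts of mesenchymal origin.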
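For cell number relative to DMSO in this document: TDF denotes transformed human dermal fibroblasts of mesenchymal origin.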

The subject of one experiment is TDF. As to the kind of experiment: cell number relative to DMSO (% of DMSO); higher = more cells (less growth inhibition / toxicity). The note with it: concentration: 10 µM; 24 h. An outline of the steps:
(§1)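 HCC1569 and TDF cells were seeded at 800 per well in 384-well plates in RPMI with 10% FBS and treated with compounds at 10 µM for 24 h at 37 °C, in triplicate. After fixation in 3.7% formaldehyde, cells were stained with a rabbit anti-H1.0 antibody, an AlexaFluor 647 secondary and DAPI, and six fields per well were imaged at ×10. H1.0 nuclear intensity or cell number is given as percent of the plate control, using the median of replicates, with HCC1569 values smoothed for positional effects.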
In the case of `CCC(C)SSc1ncc[nH]1` (stereo unspecified) [2-(sec-butyldisulfanyl)-1H-imidazole], the cell number was found to be 105. The same measure, in the same setting: with `CN1CCC(=C2c3ccccc3C=Cc3ccccc32)CC1` [Cyproheptadine] the figure was 83.7; with `CCn1cc(C(=O)O)c(=O)c2cc(F)c(N3CCNCC3)nc21` [Enoxacin], 91.3; with `CCCCC(=O)O[C@]1(C(=O)CO)[C@@H](C)C[C@H]2[C@@H]3CCC4=CC(=O)C=C[C@]4(C)[C@@]3(F)[C@@H](O)C[C@@]21C`, 106. In turn, `CCN(Cc1ccccc1)C(=O)Cn1c(=O)n(C)c2cnc(-c3ccccc3)nc21` displayed a cell number of 17.6. `NC(=O)N1c2ccccc2CC(=O)c2ccccc21` [Oxcarbazepine] registered a cell number of 108. On the same count and under the same terms, with `Cc1nc(Nc2ncc(C(=O)Nc3c(C)cccc3Cl)s2)cc(N2CCN(CCO)CC2)n1` [Dasatinib] the figure was 93.4; with `COc1ccc(-c2coc3cc(O)ccc3c2=O)cc1` [Formononetin], 103; with `CCCCCC(O)CC(=O)CCc1ccc(O)c(OC)c1` (stereo unspecified) [Gingerol], 97.2. Still for that read-out and setting: with `CN(C)c1ccc(C2Nc3ccc4ccccc4c3C3=C2C(=O)CC(C)(C)C3)cc1Br` (stereo unspecified) the figure was 79.3; with `CN1Cc2c(N)cccc2C(c2ccccc2)C1.O=C(O)C=CC(=O)O` (stereo unspecified) [Nomifensine maleate], 104; with `O=C1CCC(c2ccc(-n3ccnc3)cc2)=NN1` [Imazodan], 93.8. The same measure, in the same setting: as for `NC(C(=O)O)C1CC1C(=O)O` [(2S,1'S,2'S)-2-(carboxycyclopropyl)glycine], the figure is 110; as for `COC1(NC(=O)CSCC#N)C(=O)N2C(C(=O)[O-])=C(CSc3nnnn3C)CSC21.[Na+]` (stereo unspecified) [Cefmetazole sodium], 110; as for `NCCCCN=C(N)N.O=S(=O)(O)O` [Agmatine sulfate], 98.2. Consider `C=C1C(=O)C23C(O)C1CCC2C12COC3(O)C(O)C1C(C)(C)CCC2O` (stereo unspecified) [Rubescensin A], for which the cell number was determined as 99. On the same count and under the same terms, with `Cl.c1ccc2nc(C3=NCCN3)ccc2c1` [BU224 hydrochloride] the figure was 110; with `CCC1(O)CC2CN(CCc3c([nH]c4ccccc34)C(C(=O)OC)(c3cc4c(cc3OC)N(C)C3C(O)(C(=O)OC)C(OC(C)=O)C5(CC)C=CCN6CCC43C65)C2)C1` (stereo unspecified) [Vinblastine], 9.51; with `CCCCCC=CCC(O)C=Cc1cccc(CC(O)CCCCO)n1` (stereo unspecified), 108 ± 4.7.

Regarding `CN1CCN(CCC=C2c3ccccc3Sc3ccc(S(=O)(=O)N(C)C)cc32)CC1.Cl` [Thiothixene hydrochloride], the cell number amounted to 107. On the same count and under the same terms, with `CC(C=CC1=C(C)CCCC1(C)C)=CC=CC(C)=CC(=O)Nc1ccc(O)cc1` [4-Hydroxyphenylretinamide] the figure was 112. Same read-out and setting: as for `CCN1CCCC1CNC(=O)c1c(OC)ccc(Br)c1OC` (stereo unspecified) [Remoxipride], the figure is 101; as for `COc1ccccc1N1CCN(CCN(C(=O)c2ccc(F)cc2)c2ccccn2)CC1.Cl.Cl` [p-MPPF dihydrochloride], 109; as for `C=CCn1c(=O)c2c(nc(-c3ccc(S(=O)(=O)O)cc3)n2C)n(C)c1=O` [1-Allyl-3,7-dimethyl-8-p-sulfophenylxanthine], 108. The same measure, in the same setting: as for `C[N+](C)(C)CCCCCC[N+](C)(C)C.[Cl-].[Cl-]` [Hexamethonium dichloride], the figure is 99.9; as for `COc1ccc2c3c1OC1CC(O)C=CC31CCN(C)C2` (stereo unspecified) [Galanthamine], 110; as for `CC(=O)Oc1ccccc1C(=O)O` [Acetylsalicylic acid], 98.8. `CCOc1cc2ncc(C#N)c(Nc3ccc(F)c(Cl)c3)c2cc1NC(=O)/C=C/CN(C)C` returned a cell number of 10.

With `COC1C=COC2(C)Oc3c(C)c(O)c4c(O)c(cc(O)c4c3C2=O)NC(=O)C(C)=CC=CC(C)C(O)C(C)C(O)C(C)C(OC(C)=O)C1C` (stereo unspecified), the cell number amounted to 105. The same measure, in the same setting: with `CC1CN(S(=O)(=O)c2cccc3cnccc23)CCN1.Cl.Cl` (stereo unspecified) the figure was 109; with `CN(C)CC(=O)Nc1ccc2[nH]c(=O)c3ccccc3c2c1.Cl.O`, 99.1.

In another experiment the test system is TDF. As to the kind of experiment: H1.0 immunofluorescence intensity relative to DMSO (% of DMSO); higher = stronger H1.0 induction, active = 120 or more. To be noted: concentration: 10 µM; 24 h. A digest of the protocol:
as §1
For the compound `CCCCCCCCCCCCCCCCCCCCCC(=O)O` [Docosanoic acid], the H1.0 immunofluorescence intensity is 101 (inactive). Regarding `O=C(CCN1CCN(C(=O)OCc2cc(Cl)cc(Cl)c2)CC1)c1ccc2[nH]c(=O)oc2c1`, the H1.0 immunofluorescence intensity was 87.1 (inactive). Consider `N[C@@H](Cc1ccc(O)c(I)c1)C(=O)O` [3-Iodo-L-tyrosine], for which the H1.0 immunofluorescence intensity is 87.8 (inactive). Still for that read-out and setting: as for `CNCCC=C1c2ccccc2CCc2ccccc21.Cl` [Nortriptyline hydrochloride], the figure is 109 (inactive); as for `COc1ccc(/C=C2\COc3ccc(C)cc3C2=O)cc1O`, 126 (active). Still for that read-out and setting: as for `CC(C)(O)CCC(O)C(C)(O)C1CCC2(O)C3=CC(=O)C4CC(O)C(O)CC4(C)C3CCC12C` (stereo unspecified), the figure is 102 (inactive); as for `CCCNC(C)C(=O)Nc1ccccc1C.Cl` (stereo unspecified) [Prilocaine hydrochloride], 86.9 (inactive); as for `CN(C)c1ccc(C=C2C(=O)Nc3ccccc32)cc1`, 97 (inactive) and 108 (inactive) and 101 (inactive).

`CCC(CO)Nc1nc(NCc2ccc(-c3ccccn3)cc2)c2ncn(C(C)C)c2n1` [CR8, (S)-Isomer]: the H1.0 immunofluorescence intensity is 124 (active). As for `CCC(C)SSc1ncc[nH]1` (stereo unspecified) [2-(sec-butyldisulfanyl)-1H-imidazole], the H1.0 immunofluorescence intensity was 87.7 (inactive). With `CN1CCC(=C2c3ccccc3C=Cc3ccccc32)CC1` [Cyproheptadine], the H1.0 immunofluorescence intensity was 98.2 (inactive). On the same count and under the same terms, with `CCn1cc(C(=O)O)c(=O)c2cc(F)c(N3CCNCC3)nc21` [Enoxacin] the figure was 98.8 (inactive); with `CCCCC(=O)O[C@]1(C(=O)CO)[C@@H](C)C[C@H]2[C@@H]3CCC4=CC(=O)C=C[C@]4(C)[C@@]3(F)[C@@H](O)C[C@@]21C`, 87.6 (inactive); with `CCN(Cc1ccccc1)C(=O)Cn1c(=O)n(C)c2cnc(-c3ccccc3)nc21`, 156 (active). On the same count and under the same terms, with `NC(=O)N1c2ccccc2CC(=O)c2ccccc21` [Oxcarbazepine] the figure was 93.7 (inactive); with `Cc1nc(Nc2ncc(C(=O)Nc3c(C)cccc3Cl)s2)cc(N2CCN(CCO)CC2)n1` [Dasatinib], 107 (inactive); with `COc1ccc(-c2coc3cc(O)ccc3c2=O)cc1` [Formononetin], 87.5 (inactive). Still for that read-out and setting: with `CCCCCC(O)CC(=O)CCc1ccc(O)c(OC)c1` (stereo unspecified) [Gingerol] the figure was 92.9 (inactive); with `CN(C)c1ccc(C2Nc3ccc4ccccc4c3C3=C2C(=O)CC(C)(C)C3)cc1Br` (stereo unspecified), 113 (inactive).

Take `CN1Cc2c(N)cccc2C(c2ccccc2)C1.O=C(O)C=CC(=O)O` (stereo unspecified) [Nomifensine maleate]: the H1.0 immunofluorescence intensity was 89 (inactive). Still for that read-out and setting: with `O=C1CCC(c2ccc(-n3ccnc3)cc2)=NN1` [Imazodan] the figure was 103 (inactive).

With `NC(C(=O)O)C1CC1C(=O)O` [(2S,1'S,2'S)-2-(carboxycyclopropyl)glycine], the H1.0 immunofluorescence intensity was 85.1 (inactive). As for `COC1(NC(=O)CSCC#N)C(=O)N2C(C(=O)[O-])=C(CSc3nnnn3C)CSC21.[Na+]` (stereo unspecified) [Cefmetazole sodium], the H1.0 immunofluorescence intensity was 91.2 (inactive).

For `NCCCCN=C(N)N.O=S(=O)(O)O` [Agmatine sulfate], the H1.0 immunofluorescence intensity is 88.7 (inactive). Still for that read-out and setting: with `C=C1C(=O)C23C(O)C1CCC2C12COC3(O)C(O)C1C(C)(C)CCC2O` (stereo unspecified) [Rubescensin A] the figure was 96.2 (inactive); with `Cl.c1ccc2nc(C3=NCCN3)ccc2c1` [BU224 hydrochloride], 95 (inactive). Same read-out and setting: as for `CCC1(O)CC2CN(CCc3c([nH]c4ccccc34)C(C(=O)OC)(c3cc4c(cc3OC)N(C)C3C(O)(C(=O)OC)C(OC(C)=O)C5(CC)C=CCN6CCC43C65)C2)C1` (stereo unspecified) [Vinblastine], the figure is 161 (active). As to `CCCCCC=CCC(O)C=Cc1cccc(CC(O)CCCCO)n1` (stereo unspecified), the H1.0 immunofluorescence intensity is 95.9 (inactive). On the same count and under the same terms, with `CN1CCN(CCC=C2c3ccccc3Sc3ccc(S(=O)(=O)N(C)C)cc32)CC1.Cl` [Thiothixene hydrochloride] the figure was 98.5 (inactive); with `CC(C=CC1=C(C)CCCC1(C)C)=CC=CC(C)=CC(=O)Nc1ccc(O)cc1` [4-Hydroxyphenylretinamide], 95.7 (inactive); with `CCN1CCCC1CNC(=O)c1c(OC)ccc(Br)c1OC` (stereo unspecified) [Remoxipride], 96.7 (inactive). The same measure, in the same setting: as for `COc1ccccc1N1CCN(CCN(C(=O)c2ccc(F)cc2)c2ccccn2)CC1.Cl.Cl` [p-MPPF dihydrochloride], the figure is 89.7 (inactive); as for `C=CCn1c(=O)c2c(nc(-c3ccc(S(=O)(=O)O)cc3)n2C)n(C)c1=O` [1-Allyl-3,7-dimethyl-8-p-sulfophenylxanthine], 99.2 (inactive); as for `C[N+](C)(C)CCCCCC[N+](C)(C)C.[Cl-].[Cl-]` [Hexamethonium dichloride], 95.6 (inactive). Same read-out and setting: with `COc1ccc2c3c1OC1CC(O)C=CC31CCN(C)C2` (stereo unspecified) [Galanthamine] the figure was 94 (inactive); with `CC(=O)Oc1ccccc1C(=O)O` [Acetylsalicylic acid], 89.6 (inactive). As to `CCOc1cc2ncc(C#N)c(Nc3ccc(F)c(Cl)c3)c2cc1NC(=O)/C=C/CN(C)C`, the H1.0 immunofluorescence intensity was 177 (active).

On to `COC1C=COC2(C)Oc3c(C)c(O)c4c(O)c(cc(O)c4c3C2=O)NC(=O)C(C)=CC=CC(C)C(O)C(C)C(O)C(C)C(OC(C)=O)C1C` (stereo unspecified), for which the H1.0 immunofluorescence intensity was 97.7 (inactive). The same measure, in the same setting: with `CC1CN(S(=O)(=O)c2cccc3cnccc23)CCN1.Cl.Cl` (stereo unspecified) the figure was 86.2 (inactive).

For the compound `CN(C)CC(=O)Nc1ccc2[nH]c(=O)c3ccccc3c2c1.Cl.O`, the H1.0 immunofluorescence intensity is 97.4 (inactive).
